Source: PubChem BioAssay (The Scripps Research Institute Molecular Screening Center)
MITF primary = MITF inhibitors, primary screen, biochemical, AlphaScreen, human; 650,000 compounds, 0.91% hits; AlphaScreen MITF homodimerization, bead proximity signal; inhibition, % at 2.6 µM; in the data active = inhibition above about 50%;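 also: 0% = vehicle wells with protein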
TEAD-YAP inh = TEAD-YAP interaction inhibition, primary screen, TEAD-YAP interaction inhibitor project, luminescence, HEK-TIYL cells; TEAD-Gal4/YAP UAS-luciferase luminescence; inhibition, % at 9.12 µM; 640,000 compounds, 1.4% hits; AID 1259422, 2018; in the data active = inhibition above about 32%;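 also: 0% = median of test compound wells and 100% = reference inhibitor wells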
FBW7 act = FBW7 E3 ligase activators, primary screen, biochemical, AlphaScreen, human; AlphaScreen FBW7–phospho-cyclin E peptide binding, activator screen; normalized activity (activation), % at 26.1 µM; 650,000 compounds, 0.13% hits; AID 1259310, 2017; in the data active = normalized activity above about 1.9%;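 also: purified mutant Fbw7 with reduced substrate affinity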
GPR151 activ = activators of human GPR151, primary screen, cell-based, PathHunter beta-arrestin, luminescence. 650,000 compounds, 1% hits. PathHunter beta-arrestin GPR151 cells. activation, % at 11.2 µM. AID 1508602, 2020. G-protein coupled receptor 151 (Homo sapiens), Q8TDV0; in the data active = activation above about 4.9%;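 also: 0% = median of compound wells and 100% = cells with positive control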
Target sequence (Q8TDV0 whole entry, looked up): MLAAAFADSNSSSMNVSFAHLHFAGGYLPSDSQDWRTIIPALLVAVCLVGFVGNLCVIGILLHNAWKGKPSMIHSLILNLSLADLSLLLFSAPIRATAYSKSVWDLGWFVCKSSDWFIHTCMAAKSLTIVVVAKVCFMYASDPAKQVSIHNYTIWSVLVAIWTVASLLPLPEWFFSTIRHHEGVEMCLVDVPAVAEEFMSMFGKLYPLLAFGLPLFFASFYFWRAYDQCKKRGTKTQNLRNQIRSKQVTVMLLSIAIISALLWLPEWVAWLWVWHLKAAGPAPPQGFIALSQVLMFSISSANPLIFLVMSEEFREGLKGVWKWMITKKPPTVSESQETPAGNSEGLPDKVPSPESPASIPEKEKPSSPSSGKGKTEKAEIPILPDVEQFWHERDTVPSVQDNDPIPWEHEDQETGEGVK
* = called active by the depositor. The list is not random: actives were taken first. Their share in the collection is about 3.5%.

SMILES	MITF primary	TEAD-YAP inh	FBW7 act	GPR151 activ
O=C(COc1cccc(-c2nc(Nc3ccc4[nH]ncc4c3)c3ccccc3n2)c1)Nc1cccnc1	13	37*	0	0
CC(=O)Nc1ccc(Nc2nc(-c3ccc(C(N)=O)cc3)nc3c2ncn3C(C)C)cc1	2	28	0	0
COc1ccc(N2C(C(C)=O)=NN(c3ccccc3)C2c2cccc(OCc3ccc(Cl)cc3)c2)cc1 (configuration not stated)	-12	5	0	0
Cc1cc(C)c(S(=O)(=O)Nc2ccc3c(c2)N(C(=O)C(C)C)CCC3)cc1C	-8	46*	0	1
COc1ccccc1OCC(=O)NCC(c1ccsc1)N1CCCC1 (configuration not stated)	10	2	0	2
CCOc1ccc2nc(SCCC(=O)Nc3ccc(OC)cc3)sc2c1	1	28	0	3
COc1cc(CN2CCN(CC3CC=CCC3)CC2)cc(OC)c1O (configuration not stated)	4	-2	0	2
O=C(NC1CCCCC1)c1ccc(-n2c(=S)[nH]c3ccccc3c2=O)cc1	9	-1	0	0
COc1ccc(-c2cn3cc(C)ccc3n2)cc1	-3	82*	0	-8
c1cncc(CNc2nc(N3CCC(N4CCOCC4)CC3)nc3c2ncn3-c2ccsc2)c1	9	9	0	0
COCCN1C(=O)/C(=C/c2c(N(C)CCO)nc3ccccn3c2=O)SC1=S	3	12	0	0
Cc1csc2nc(-c3ccc(NS(=O)(=O)N(C)C)cc3)cn12	13	2	0	0
Cc1ccc(OCC(=O)Nc2nccs2)c(C)c1	5	93*	0	-8
Cc1cccc(OCC(=O)Nc2sc3c(c2C(N)=O)CCCC3)c1	-7	53*	0	2
Fc1ccc(C2=NC3(CCCCC3)NC2=S)cc1	-8	0	0	3
O=C1c2ccccc2C(=O)C12OC(c1ccc(Br)cc1)C1(C(=O)c3ccccc3C1=O)C2c1ccc(F)cc1 (configuration not stated)	63*	-5	0	0
O=S(=O)(/N=C(\N1CCCCC1)C(F)(F)F)c1ccccc1	-1	-6	0	0
N#Cc1c(N)nc(SCC(=O)c2ccc(F)cc2)c(C#N)c1-c1ccc(O)cc1	-5	34*	0	4
N#Cc1c(NC(=O)CSc2ncn[nH]2)sc2c1CCCCC2	-5	68*	0	-5
C=CCNCCCOc1ccc(C)cc1[N+](=O)[O-]	44	-1	0	-4
Cc1cc2nc(-c3cccc(N)c3C)oc2cc1C	-4	89*	0	-8
CC1(C)CC(=O)C(C=NCc2cccc(Br)c2)=C(O)C1	3	-20	0	1
OC[C@@H]1CCCN1c1ccnc2c(-c3cc4ccccc4o3)cnn12	-6	44*	0	-4
O=C(NC1CC1)c1ccc(-c2cnn3c(N4CCC[C@H]4CO)ccnc23)cc1	1	-64	0	2
CCOc1ccc2[nH]c(C(=O)O)cc2c1	7	8	0	0
SMILES	MITF primary	TEAD-YAP inh	FBW7 act	GPR151 activ
Brc1ccc(C2Nc3c(I)cccc3C3C=CCC32)cc1 (configuration not stated)	10	11	0	-2
CC(C)c1cc(CNC(=O)c2cc(COc3cccc4cnccc34)on2)on1	12	15	0	0
CCN(CC)S(=O)(=O)c1cc(C(=O)Nc2ccc(C)c(F)c2)ccc1F	8	-37	0	-1
CC(=O)Nc1cccc2c1C(=O)c1cccc(NC(C)=O)c1C2=O	-9	3	0	-1
c1coc(Cn2nnnc2CN2CCN(C3CCCC3)CC2)c1	-1	-2	0	1
O=C(CSc1nnc(-c2ccccc2)n1-n1cccc1)Nc1nccs1	3	38*	0	0
O=C1c2cccc([N+](=O)[O-])c2C(=O)N1C1CCCCCCC1	17	15	0	-1
COc1ccc(OCC(O)Cn2c3ccccc3c3ccccc32)cc1 (configuration not stated)	-2	45*	0	1
O=C(Nc1cc(C(F)(F)F)ccc1Cl)c1ccc(Cl)c([N+](=O)[O-])c1	2	45*	0	-1
O=C(c1ccco1)N1CCN(c2ncc(-c3cccnc3)n3ccnc23)CC1	-24	-70	2.3*	1
Cc1sc(NC(=O)c2ccccc2Cl)c(C#N)c1C	0	-45	2.6*	3
